Results taken from PubChem BioAssay (NCI).
About 79,000 compounds went through this panel and 15% of them were active in at least one assay; those are over-represented in the sample as a whole. The source made the active and inactive calls. Cut-off read from the data, not from the text of the source: active = growth inhibition above about 70%; inactive = the rest.

Columns and labels:
[1] = NCI Yeast Anticancer Drug Screen. Data for the rad52 strain (AID 147);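 note: 0% = growth of vehicle-treated control cultures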; conditions: S. cerevisiae rad52 mutant growth inhibition, hits give high values
Summary of the method: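 Yeast strain carrying a DNA damage repair alteration was exposed to test compounds. Growth inhibition was measured relative to vehicle-treated controls.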

[2] = NCI Yeast Anticancer Drug Screen. Data for the wt1 strain (AID 149);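 note: 0% = growth of vehicle-treated wt1 cultures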; conditions: S. cerevisiae wt1 strain (SPY 50644) growth inhibition, hits give high values
Summary of the method: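 Using yeast strain wt1, compound-induced growth inhibition was determined against vehicle-treated cultures.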

[3] = NCI Yeast Anticancer Drug Screen. Data for the rad50EPP+ strain (AID 151);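 note: 0% = growth of vehicle-treated control cultures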; conditions: S. cerevisiae rad50 mutant strain, hits give high values
Summary of the method: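 Yeast strain carrying rad50 alteration (rad50EPP+) exposed to compounds; growth inhibition measured relative to vehicle-treated controls.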

[4] = NCI Yeast Anticancer Drug Screen. Data for the rad50 strain (AID 155);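 note: 0% = growth of vehicle-only cultures of the same strain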; conditions: S. cerevisiae rad50 strain growth inhibition, hits give high values
Summary of the method: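 Relative growth inhibition (compound vs vehicle) was measured in yeast with a defined repair-gene alteration.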

[5] = NCI Yeast Anticancer Drug Screen. Data for the mec2-1 strain (AID 157); conditions: S. cerevisiae mec2-1 strain, hits give high values
Summary of the method: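 mec2-1 yeast strain, carrying an alteration in DNA damage repair or cell cycle control, was exposed to compounds; growth inhibition was measured relative to vehicle-treated controls.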

[6] = NCI Yeast Anticancer Drug Screen. Data for the rad14 strain (AID 159);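 note: 0% = growth of vehicle-treated control cultures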; conditions: S. cerevisiae rad14 strain growth inhibition, hits give high values
Summary of the method: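 Screen for anticancer potential: a yeast strain altered in DNA damage repair is grown with compound, and reduced growth is quantified against vehicle controls.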

[7] = NCI Yeast Anticancer Drug Screen. Data for the sgs1 mgt1 strain (AID 161);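 note: 0% = growth of cultures given vehicle only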; conditions: S. cerevisiae sgs1 mgt1 strain, hits give high values
Summary of the method: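 This yeast growth screen uses a strain with defined DNA-repair lesions; compound-treated growth is compared with vehicle-treated growth.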

[8] = NCI Yeast Anticancer Drug Screen. Data for the CLN2oe strain (AID 163);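 note: 0% = growth of vehicle-only control cultures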; conditions: S. cerevisiae CLN2oe strain, hits give high values
Summary of the method: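 Yeast cells carrying a defined cell-cycle control alteration were exposed to test compounds. Growth inhibition was scored against vehicle-treated control cultures.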

[9] = NCI Yeast Anticancer Drug Screen. Data for the cln2 rad14 strain (AID 165);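 note: 0% = growth equal to vehicle treated cultures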; conditions: S. cerevisiae cln2 rad14 strain, hits give high values
Summary of the method: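 Yeast carrying cln2 and rad14 alterations (cell cycle control and DNA damage repair) were exposed to compounds. Growth inhibition was measured against vehicle-treated controls.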

[10] = NCI Yeast Anticancer Drug Screen. Data for the bub3 strain (AID 167); conditions: S. cerevisiae bub3 mutant strain, hits give high values
Summary of the method: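 Screening used yeast with an engineered genetic alteration affecting cell cycle control. Compound-exposed cultures were compared with vehicle cultures, and reduced growth was taken as inhibition.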

[11] = NCI Yeast Anticancer Drug Screen. Data for the wt2 strain (AID 169);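 note: 0% = growth of vehicle-treated yeast cultures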; conditions: S. cerevisiae wt2 strain growth inhibition, hits give high values
Summary of the method: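 Yeast cells were exposed to test compounds, and growth inhibition was measured relative to vehicle-treated controls.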

[12] = NCI Yeast Anticancer Drug Screen. Data for the mlh1 strain (AID 171);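 note: 0% = growth of vehicle-treated control cultures of the same strain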; conditions: S. cerevisiae mlh1 strain growth inhibition, hits give high values
Summary of the method: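 Yeast carrying a defined genetic alteration in DNA damage repair or cell cycle control were exposed to test compounds. Growth inhibition was measured relative to vehicle-treated controls.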

[13] = NCI Yeast Anticancer Drug Screen. Data for the mlh1 rad18 strain (AID 175); conditions: S. cerevisiae mlh1 rad18 strain growth inhibition, hits give high values
Summary of the method: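 Growth inhibition of the yeast strain was measured after compound exposure and expressed relative to vehicle-treated controls. The strain carries defined defects in DNA damage repair.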

[14] = NCI Yeast Anticancer Drug Screen. Data for the rad18 strain (AID 177); conditions: S. cerevisiae rad18 mutant growth inhibition, hits give high values
Summary of the method: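 Yeast carrying a defined DNA damage repair alteration were exposed to compounds. Growth inhibition was expressed relative to vehicle-treated controls.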

[15] = at 5.0 µM (retest, dose inferred, filed as 0.5)
[16] = at 50.0 µM (retest, dose inferred, filed as 5.0)

Measured: growth inhibition

COC(=O)c1cccc(C)c1C(=O)c1c(C)cc(C)cc1C
active: [1]; at 100.0 µM 77% | [3]; at 100.0 µM 76% | [4]; at 100.0 µM 76% | [5]; at 100.0 µM 72% | [13]; [16] 82%
inactive: [1]; at 1.2 µM -1% | [1]; at 3.7 µM -1% | [1]; at 11.0 µM 4% | [1]; at 33.0 µM 28% | [2]; at 1.2 µM 0% | [2]; at 3.7 µM 1% | [2]; at 11.0 µM -2% | [2]; at 33.0 µM 5% | [2]; at 100.0 µM 53% | [3]; at 1.2 µM -6% | [3]; at 3.7 µM 6% | [3]; at 11.0 µM 5% | [3]; at 33.0 µM 26% | [4]; at 1.2 µM -1% | [4]; at 3.7 µM 1% | [4]; [15] -10% | [4]; at 11.0 µM 5% | [4]; at 33.0 µM 28% | [4]; [16] 52% | [4]; at 50.0 µM 15.5% | [5]; at 1.2 µM -3% | [5]; at 3.7 µM -1% | [5]; [15] 3% | [5]; at 11.0 µM 4% | [5]; at 33.0 µM 21% | [5]; [16] 59% | [5]; at 50.0 µM 22.8% | [6]; at 1.2 µM 0% | [6]; at 3.7 µM 0% | [6]; at 11.0 µM 5% | [6]; at 33.0 µM 20% | [6]; at 100.0 µM 47% | [7]; [15] -7% | [7]; [16] 25% | [7]; at 50.0 µM 25.1% | [8]; at 1.2 µM 3% | [8]; at 3.7 µM 2% | [8]; at 11.0 µM 2% | [8]; at 33.0 µM 11% | [8]; at 100.0 µM 42% | [9]; [15] -25% | [9]; [16] 15% | [9]; at 50.0 µM 25.2% | [10]; at 1.2 µM 0% | [10]; at 3.7 µM -2% | [10]; [15] 9% | [10]; at 11.0 µM -3% | [10]; at 33.0 µM 4% | [10]; [16] 22% | [10]; at 50.0 µM 16.8% | [10]; at 100.0 µM 62% | [11]; at 1.2 µM -3% | [11]; at 3.7 µM -3% | [11]; at 11.0 µM -4% | [11]; at 33.0 µM 9% | [11]; at 100.0 µM 50% | [12]; at 1.2 µM -1% | [12]; at 3.7 µM 2% | [12]; at 11.0 µM 6% | [12]; at 33.0 µM 19% | [12]; at 100.0 µM 59% | [13]; [15] 4% | [13]; at 50.0 µM 15.7% | [14]; at 1.2 µM 4% | [14]; at 3.7 µM 7% | [14]; at 11.0 µM 10% | [14]; at 33.0 µM 28% | [14]; at 100.0 µM 67%

CC(=O)N1C(=O)/C(=C\C(=O)c2ccc([N+](=O)[O-])cc2)c2ccccc21
inactive: [1]; at 1.2 µM -14% | [1]; at 3.7 µM 18% | [1]; at 11.0 µM 53% | [2]; at 1.2 µM -10% | [2]; at 3.7 µM -15% | [2]; at 11.0 µM 21% | [3]; at 1.2 µM -12% | [3]; at 3.7 µM 35% | [3]; at 11.0 µM 4% | [4]; at 1.2 µM 0% | [4]; at 3.7 µM -8% | [4]; [15] 41% | [4]; at 11.0 µM 34% | [5]; at 1.2 µM -10% | [5]; at 3.7 µM 13% | [5]; [15] 60% | [5]; at 11.0 µM 28% | [6]; at 1.2 µM -8% | [6]; at 3.7 µM 9% | [6]; at 11.0 µM 31% | [7]; [15] 46% | [8]; at 1.2 µM -31% | [8]; at 3.7 µM 4% | [8]; at 11.0 µM 28% | [8]; at 33.0 µM 51% | [9]; [15] 25% | [9]; [16] 66% | [10]; at 1.2 µM -33% | [10]; at 3.7 µM -11% | [10]; [15] 12% | [10]; at 11.0 µM 22% | [11]; at 1.2 µM 29% | [11]; at 3.7 µM 55% | [12]; at 1.2 µM -8% | [12]; at 3.7 µM 14% | [12]; at 11.0 µM 67% | [14]; at 1.2 µM 1% | [14]; at 3.7 µM 26% | [14]; at 11.0 µM 61%
active: [1]; at 33.0 µM 92% | [1]; at 100.0 µM 97% | [2]; at 33.0 µM 77% | [2]; at 100.0 µM 97% | [3]; at 33.0 µM 89% | [3]; at 100.0 µM 95% | [4]; at 33.0 µM 93% | [4]; [16] 98% | [4]; at 50.0 µM 85.5% | [4]; at 100.0 µM 95% | [5]; at 33.0 µM 91% | [5]; [16] 98% | [5]; at 50.0 µM 89.5% | [5]; at 100.0 µM 97% | [6]; at 33.0 µM 86% | [6]; at 100.0 µM 97% | [7]; [16] 98% | [7]; at 50.0 µM 88.8% | [8]; at 100.0 µM 96% | [9]; at 50.0 µM 84.5% | [10]; at 33.0 µM 95% | [10]; [16] 96% | [10]; at 50.0 µM 86.8% | [10]; at 100.0 µM 96% | [11]; at 11.0 µM 93% | [11]; at 33.0 µM 98% | [11]; at 100.0 µM 98% | [12]; at 33.0 µM 95% | [12]; at 100.0 µM 97% | [13]; [15] 72% | [13]; [16] 98% | [13]; at 50.0 µM 85.7% | [14]; at 33.0 µM 90% | [14]; at 100.0 µM 97%

CCc1[nH]nc(C(N)=O)c1N=NN(C)C
inactive: [1]; at 1.2 µM 3% | [1]; at 3.7 µM 20% | [1]; at 11.0 µM 66% | [2]; at 1.2 µM -6% | [2]; at 3.7 µM -4% | [2]; at 11.0 µM -7% | [2]; at 33.0 µM -5% | [2]; at 100.0 µM 1% | [3]; at 1.2 µM 0% | [3]; at 3.7 µM 12% | [3]; at 11.0 µM 27% | [3]; at 33.0 µM 69% | [4]; at 1.2 µM -4% | [4]; at 3.7 µM 5% | [4]; [15] -118% | [4]; at 11.0 µM 49% | [5]; at 1.2 µM 3% | [5]; at 3.7 µM -1% | [5]; [15] -46% | [5]; at 11.0 µM 7% | [5]; at 33.0 µM 25% | [5]; [16] 11% | [5]; at 50.0 µM 17.7% | [6]; at 1.2 µM -1% | [6]; at 3.7 µM -3% | [6]; at 11.0 µM 3% | [6]; at 33.0 µM 13% | [6]; at 100.0 µM 41% | [7]; [15] -57% | [7]; [16] 14% | [7]; at 50.0 µM 12.8% | [8]; at 1.2 µM -2% | [8]; at 3.7 µM -3% | [8]; at 11.0 µM 0% | [8]; at 33.0 µM 1% | [8]; at 100.0 µM 18% | [9]; [15] -53% | [9]; [16] -35% | [9]; at 50.0 µM 21.1% | [10]; at 1.2 µM -9% | [10]; at 3.7 µM -5% | [10]; [15] -66% | [10]; at 11.0 µM -3% | [10]; at 33.0 µM -6% | [10]; [16] -84% | [10]; at 50.0 µM -15.4% | [10]; at 100.0 µM 14% | [11]; at 1.2 µM -1% | [11]; at 3.7 µM 0% | [11]; at 11.0 µM -1% | [11]; at 33.0 µM 0% | [11]; at 100.0 µM 11% | [12]; at 1.2 µM 4% | [12]; at 3.7 µM -4% | [12]; at 11.0 µM -2% | [12]; at 33.0 µM 6% | [12]; at 100.0 µM 21% | [13]; [15] -126% | [13]; [16] 1% | [14]; at 1.2 µM 1% | [14]; at 3.7 µM 6% | [14]; at 11.0 µM 28%
active: [1]; at 33.0 µM 97% | [1]; at 100.0 µM 97% | [3]; at 100.0 µM 95% | [4]; at 33.0 µM 90% | [4]; [16] 85% | [4]; at 50.0 µM 90.1% | [4]; at 100.0 µM 97% | [5]; at 100.0 µM 94% | [13]; at 50.0 µM 70.7% | [14]; at 33.0 µM 85% | [14]; at 100.0 µM 96%
